Experimental data reported in PubChem BioAssay (EPA / NIEHS).
Inconclusive results are not listed. Calls of active or inactive are those of the source. How the source made its calls, unless noted: active means hit-call score of the fitted dose curve at least 0.9, where 1 is the maximum; inactive means score below 0.9.

Experiments:
[1] = target: Paired box protein Pax-6 (Homo sapiens) (UniProt P26367); assay: ATG_Pax6_CIS: Attagene CIS-FACTORIAL HepG2 Assay for human Paired Box 6 (PAX6) (AID 2282956); settings: HepG2 CIS-FACTORIAL PAX6 reporter transcription, RNA readout; actives raise or lower the signal
How it was run: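 HepG2 cells transiently transfected with cis-promoter-driven multiplexed reporter units sensing endogenous transcription factor activity; 24 h chemical exposure. Reporter mRNA quantified by RT-PCR, 6-FAM labelling, HpaI digestion and capillary electrophoresis; bidirectional fit versus DMSO baseline.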

[2] = ATG_PXRE_CIS: Attagene CIS-FACTORIAL HepG2 Assay for human Pregnane X Receptor Element (PXRE) (AID 2282957); settings: HepG2 Attagene CIS-FACTORIAL PXRE reporter, mRNA; actives raise or lower the signal
How it was run: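 Cis-element reporter mRNA in human hepatoma HepG2 cells is measured 24 h post-dosing by RT-PCR, primer-extension labeling and capillary electrophoresis; gain or loss of signal is fitted relative to DMSO.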

[3] = ATG_RORE_CIS: Attagene CIS-FACTORIAL HepG2 Assay for human RAR-related Orphan Receptor Element (RORE) (AID 2282959); settings: HepG2 Attagene cis-factorial RORE reporter, mRNA; actives raise or lower the signal
How it was run: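 Transiently transfected HepG2 reporter cells were treated 24 h. Reporter transcripts were detected by RT-PCR and capillary electrophoresis, with bidirectional fitting against DMSO.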

[4] = ATG_Sox_CIS: Attagene CIS-FACTORIAL HepG2 Assay for human SRY-box transcription factor (SOX) (AID 2282960); settings: HepG2 Attagene cis-factorial SOX reporter, mRNA; actives raise or lower the signal
How it was run: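 Gain- or loss-of-signal endpoint, fitted bidirectionally with DMSO as negative control. Based on reporter mRNA from transfected HepG2 cells harvested 24 h post-treatment and quantified via RT-PCR and capillary electrophoresis.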

[5] = target: Transcription factor Sp1 (Homo sapiens) (UniProt P08047); assay: ATG_Sp1_CIS: Attagene CIS-FACTORIAL HepG2 Assay for human Specificity Protein 1 (Sp1) (AID 2282961); settings: HepG2 Sp1 cis-reporter transcription, actives raise or lower the signal
How it was run: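 Endpoint reflects endogenous Sp1 transcriptional activity, not an exogenous fusion protein: HepG2 cells with transfected cis-regulated reporters, 24 h dosing, RT-PCR/capillary electrophoresis mRNA read-out, DMSO-normalised bidirectional fit.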

[6] = ATG_SREBP_CIS: Attagene CIS-FACTORIAL HepG2 Assay for human Sterol Regulatory Element Binding (SREBP) (AID 2282962); settings: HepG2 Attagene cis-factorial SREBP reporter, mRNA; actives raise or lower the signal
How it was run: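 HepG2 cells transiently transfected with multiplexed cis-promoter reporter units sensing endogenous transcription factors; reporter mRNA measured 24 h after dosing by RT-PCR, 6-FAM labeling, HpaI digestion and capillary electrophoresis. Bidirectional fit versus DMSO.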

[7] = target: Signal transducer and activator of transcription 3 (Homo sapiens) (UniProt P40763); assay: ATG_STAT3_CIS: Attagene CIS-FACTORIAL HepG2 Assay for human Signal Transducer and Activator of Transcription 3 (STAT3) (AID 2282963); settings: HepG2, Attagene cis-factorial STAT3 reporter transcription; actives raise or lower the signal
How it was run: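 Transcript-level reporter assay. HepG2 transient MRTU transfection, 24 h exposure, fluorescence detection after RT-PCR and CE; DMSO baseline.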

[8] = ATG_TA_CIS: Attagene CIS-FACTORIAL HepG2 Assay for human TA Basal Promoter (AID 2282964); settings: HepG2 Attagene CIS-factorial TA basal promoter reporter; actives raise or lower the signal
How it was run: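 HepG2 cells transiently transfected with multiple reporter units under cis promoter elements, reporting endogenous transcription factor activity; this endpoint tracks the TA basal promoter as background control. Reporter mRNA after 24 h dosing measured by RT-PCR/capillary electrophoresis; bidirectional fits versus DMSO.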

[9] = ATG_TCF_b_cat_CIS: Attagene CIS-FACTORIAL HepG2 Assay for human T-Cell-Factor with beta-catenin (TCF/b-cat) (AID 2282965); settings: HepG2 TCF/beta-catenin cis-reporter transcription, actives raise or lower the signal
How it was run: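 In this cis-format system, transfected HepG2 cells report endogenous transcription factor activity. Readout after 24 h exposure is reporter transcript abundance from RT-PCR and capillary electrophoresis, analysed for gain or loss of signal versus DMSO.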

[10] = ATG_TAL_CIS: Attagene CIS-FACTORIAL HepG2 Assay for human TAL Basal Promoter (AID 2282966); settings: HepG2 Attagene cis-factorial TAL promoter reporter; actives raise or lower the signal;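 further: background control endpoint measuring basal TAL promoter reporter mRNA not a specific factor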
How it was run: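 In this cell-based multiplex, HepG2 liver cells bearing cis-promoter reporter constructs are dosed for 24 hours. Total RNA is reverse-transcribed and amplified, labelled fragments are sized by capillary electrophoresis, and signal changes are fitted bidirectionally versus DMSO.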

[11] = ATG_TGFb_CIS: Attagene CIS-FACTORIAL HepG2 Assay for human Transforming Growth Factor (TGF) (AID 2282967); settings: HepG2 Attagene CIS TGFb reporter, mRNA transcription; actives raise or lower the signal
How it was run: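 HepG2 cells transiently transfected with cis-promoter-driven multiple reporter units measure endogenous TF activity; reporter mRNA quantified at 24 h by RT-PCR, FAM labeling, HpaI digestion and capillary electrophoresis. Bidirectional fit vs DMSO.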

[12] = ATG_VDRE_CIS: Attagene CIS-FACTORIAL HepG2 Assay for human Vitamin D Receptor Element (VDRE) (AID 2282968); settings: HepG2 VDRE cis-reporter transcription, actives raise or lower the signal
How it was run: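 RT-PCR/CE readout of reporter mRNA; HepG2, transient transfection, 24 h dosing; DMSO baseline; bidirectional analysis.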

[13] = target: Nuclear receptor subfamily 1 group I member 3 (Homo sapiens) (UniProt Q14994); assay: ATG_CAR_TRANS: Attagene TRANS-FACTORIAL HepG2 Assay for human Constitutive Androstane Receptor (CAR) (AID 2282969; active means hit-call score of the fitted dose curve at least 0.9, where 1 is the maximum;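 further: activators raise reporter mRNA above DMSO so AC50 marks induction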); settings: HepG2 Attagene TRANS-FACTORIAL CAR reporter
How it was run: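 HepG2 cells transiently transfected with multiplexed GAL4-UAS reporter units expressing chimeric NR-Gal4 proteins; compound exposure 24 h. Reporter mRNA measured by RT-PCR, 6-FAM labelling, HpaI digestion and capillary electrophoresis; gain-of-signal fitted against DMSO baseline.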

[14] = target: Steroid hormone receptor ERR1 (Homo sapiens) (UniProt P11474); assay: ATG_ERRa_TRANS: Attagene TRANS-FACTORIAL HepG2 Assay for human Estrogen-Related Receptor alpha (ERRa) (AID 2282971; active means hit-call score of the fitted dose curve at least 0.9, where 1 is the maximum); settings: HepG2 Attagene TRANS reporter, ERRa transactivation
How it was run: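 Transfected HepG2, 24 h dosing, ERRa-Gal4 chimera driving GAL4-UAS reporter. Readout: reporter mRNA via RT-PCR plus capillary electrophoresis (fluorescence). Positive direction vs DMSO control.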

[15] = target: X-box-binding protein 1 (Homo sapiens) (UniProt P17861); assay: ATG_Xbp1_CIS: Attagene CIS-FACTORIAL HepG2 Assay for human X-box Binding Protein 1 (XBP1) (AID 2282972); settings: HepG2 XBP1 cis-element reporter, Attagene multiplex; actives raise or lower the signal
How it was run: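 HepG2 cells transiently transfected with multiple cis-element reporter units report endogenous TF activity; 24 h exposure, then reporter mRNA measured by RT-PCR, 6-FAM labelling, HpaI digestion and capillary electrophoresis. Bidirectional fitting versus DMSO.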

[16] = ATG_M_19_TRANS: Attagene TRANS-FACTORIAL HepG2 Assay for M19 Transcription Factor (Internal Marker) (AID 2282974; active means hit-call score of the fitted dose curve at least 0.9, where 1 is the maximum); settings: HepG2 Attagene TRANS-FACTORIAL M19 internal marker reporter
How it was run: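 Using RT-PCR and capillary electrophoresis, reporter mRNA from transiently transfected human HepG2 cells was quantified following 24 h exposure; activity was fitted in the positive direction against DMSO.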

[17] = target: Estrogen-related receptor gamma (Homo sapiens) (UniProt P62508); assay: ATG_ERRg_TRANS: Attagene TRANS-FACTORIAL HepG2 Assay for human Estrogen-Related Receptor gamma (ERRg) (AID 2282977; active means hit-call score of the fitted dose curve at least 0.9, where 1 is the maximum;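 further: hits increase reporter signal over DMSO so potencies reflect activators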); settings: HepG2 Attagene TRANS reporter, ERRg transactivation
How it was run: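 Transfect HepG2 with multiple GAL4-UAS reporter transcription units; dose chemicals 24 h; isolate RNA, reverse-transcribe with oligo(dT), PCR-amplify, label with 6-FAM, digest with HpaI; size fragments by capillary electrophoresis. DMSO serves as negative control.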

[18] = target: Glucocorticoid receptor (Homo sapiens) (UniProt P04150); assay: ATG_GR_TRANS: Attagene TRANS-FACTORIAL HepG2 Assay for human Glucocorticoid Receptor (GR) (AID 2282978; active means hit-call score of the fitted dose curve at least 0.9, where 1 is the maximum;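 further: activators score as hits since higher reporter transcript over DMSO is fitted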); settings: HepG2 Attagene TRANS GR reporter, mRNA transcription
How it was run: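 Exogenous NR-GAL4 fusion activity was assessed through induced GAL4-UAS reporter transcripts in transfected human HepG2 cells, quantified after 24 h by RT-PCR and fluorescent capillary electrophoresis with DMSO as baseline.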

[19] = ATG_GAL4_TRANS: Attagene TRANS-FACTORIAL HepG2 Assay for GAL4 (Internal Marker) (AID 2282976; active means hit-call score of the fitted dose curve at least 0.9, where 1 is the maximum); settings: HepG2 Attagene TRANS GAL4 internal marker reporter
How it was run: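 RT-PCR/capillary electrophoresis readout of reporter mRNA. HepG2, transient MRTU transfection (GAL4-UAS reporters), 24 h compound exposure. Background-control endpoint, positive direction vs DMSO baseline.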

[20] = ATG_PPRE_CIS: Attagene CIS-FACTORIAL HepG2 Assay for human Peroxisome Proliferator-activated Response Element (PPRE) (AID 2282958); settings: HepG2 PPRE cis-element reporter, Attagene transcription factor profiling; actives raise or lower the signal
How it was run: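 Measured endpoint: PPRE-controlled reporter mRNA, detected by RT-PCR and capillary electrophoresis fluorescence, from transiently transfected HepG2 cells 24 h after dosing. Curves fitted in both directions using DMSO baseline.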

Nuclear receptor subfamily 1 group I member 3 (Homo sapiens), sequence (Q14994 whole entry, looked up, the tested form may be a part): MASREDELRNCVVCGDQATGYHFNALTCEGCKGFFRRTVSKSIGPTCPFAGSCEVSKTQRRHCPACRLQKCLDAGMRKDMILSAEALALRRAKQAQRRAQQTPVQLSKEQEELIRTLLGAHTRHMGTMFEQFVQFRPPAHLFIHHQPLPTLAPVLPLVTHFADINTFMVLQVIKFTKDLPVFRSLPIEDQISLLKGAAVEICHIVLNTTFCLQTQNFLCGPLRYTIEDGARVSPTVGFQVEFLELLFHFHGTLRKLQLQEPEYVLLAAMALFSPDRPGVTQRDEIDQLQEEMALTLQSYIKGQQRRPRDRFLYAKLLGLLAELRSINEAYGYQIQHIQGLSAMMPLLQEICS
Signal transducer and activator of transcription 3 (Homo sapiens), sequence (P40763 whole entry, looked up): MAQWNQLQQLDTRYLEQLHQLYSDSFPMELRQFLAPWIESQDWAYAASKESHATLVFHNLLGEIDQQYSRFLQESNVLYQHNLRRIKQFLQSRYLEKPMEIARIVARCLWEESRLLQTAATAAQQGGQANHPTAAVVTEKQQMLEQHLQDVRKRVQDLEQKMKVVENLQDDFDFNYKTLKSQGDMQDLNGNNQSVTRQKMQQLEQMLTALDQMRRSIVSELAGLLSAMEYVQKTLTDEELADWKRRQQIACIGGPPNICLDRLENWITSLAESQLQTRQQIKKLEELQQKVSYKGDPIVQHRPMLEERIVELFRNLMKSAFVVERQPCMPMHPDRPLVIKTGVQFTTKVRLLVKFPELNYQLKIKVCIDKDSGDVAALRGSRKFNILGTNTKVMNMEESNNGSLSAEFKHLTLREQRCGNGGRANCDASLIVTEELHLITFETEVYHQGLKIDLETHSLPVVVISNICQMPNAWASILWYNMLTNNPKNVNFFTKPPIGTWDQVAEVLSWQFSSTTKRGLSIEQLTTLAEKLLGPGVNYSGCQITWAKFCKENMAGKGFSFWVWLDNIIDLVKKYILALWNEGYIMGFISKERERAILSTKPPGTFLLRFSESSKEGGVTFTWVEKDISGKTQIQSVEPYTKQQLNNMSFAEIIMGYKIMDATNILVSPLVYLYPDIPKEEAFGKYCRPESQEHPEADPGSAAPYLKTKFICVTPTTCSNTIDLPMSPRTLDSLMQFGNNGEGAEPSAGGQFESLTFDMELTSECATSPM
X-box-binding protein 1 (Homo sapiens), sequence (P17861 whole entry, looked up): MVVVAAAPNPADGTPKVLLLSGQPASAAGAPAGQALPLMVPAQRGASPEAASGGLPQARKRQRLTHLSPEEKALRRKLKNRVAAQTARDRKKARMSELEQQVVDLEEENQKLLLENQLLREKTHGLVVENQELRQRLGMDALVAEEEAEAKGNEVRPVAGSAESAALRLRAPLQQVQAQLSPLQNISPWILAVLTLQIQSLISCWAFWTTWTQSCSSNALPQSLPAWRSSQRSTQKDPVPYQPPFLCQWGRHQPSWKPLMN
Paired box protein Pax-6 (Homo sapiens), sequence (P26367 whole entry, looked up): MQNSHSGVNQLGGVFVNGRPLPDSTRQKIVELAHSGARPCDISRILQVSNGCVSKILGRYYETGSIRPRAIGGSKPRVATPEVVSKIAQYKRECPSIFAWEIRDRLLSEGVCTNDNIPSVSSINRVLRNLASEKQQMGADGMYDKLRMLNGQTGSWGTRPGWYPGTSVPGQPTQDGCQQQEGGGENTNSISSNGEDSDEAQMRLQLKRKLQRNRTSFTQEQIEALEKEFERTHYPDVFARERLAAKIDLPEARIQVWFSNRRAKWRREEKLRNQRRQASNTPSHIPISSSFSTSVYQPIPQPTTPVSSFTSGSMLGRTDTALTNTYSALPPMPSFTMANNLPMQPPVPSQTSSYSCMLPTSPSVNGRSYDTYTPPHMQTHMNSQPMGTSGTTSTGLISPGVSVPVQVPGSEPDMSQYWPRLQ
Estrogen-related receptor gamma (Homo sapiens), sequence (P62508 whole entry, looked up, the tested form may be a part): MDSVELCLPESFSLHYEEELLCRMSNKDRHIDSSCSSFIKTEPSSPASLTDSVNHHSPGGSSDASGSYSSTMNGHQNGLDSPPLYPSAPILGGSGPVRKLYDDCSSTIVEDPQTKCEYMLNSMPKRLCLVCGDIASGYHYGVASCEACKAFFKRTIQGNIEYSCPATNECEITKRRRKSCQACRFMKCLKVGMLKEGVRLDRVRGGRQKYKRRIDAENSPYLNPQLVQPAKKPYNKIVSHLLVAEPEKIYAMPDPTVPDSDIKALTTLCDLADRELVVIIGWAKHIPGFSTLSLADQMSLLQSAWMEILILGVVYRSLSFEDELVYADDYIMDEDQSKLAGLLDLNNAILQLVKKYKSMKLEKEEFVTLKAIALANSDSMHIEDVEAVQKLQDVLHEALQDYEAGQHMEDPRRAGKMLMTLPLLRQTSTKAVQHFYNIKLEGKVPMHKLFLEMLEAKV
Transcription factor Sp1 (Homo sapiens), sequence (P08047 whole entry, looked up, the tested form may be a part): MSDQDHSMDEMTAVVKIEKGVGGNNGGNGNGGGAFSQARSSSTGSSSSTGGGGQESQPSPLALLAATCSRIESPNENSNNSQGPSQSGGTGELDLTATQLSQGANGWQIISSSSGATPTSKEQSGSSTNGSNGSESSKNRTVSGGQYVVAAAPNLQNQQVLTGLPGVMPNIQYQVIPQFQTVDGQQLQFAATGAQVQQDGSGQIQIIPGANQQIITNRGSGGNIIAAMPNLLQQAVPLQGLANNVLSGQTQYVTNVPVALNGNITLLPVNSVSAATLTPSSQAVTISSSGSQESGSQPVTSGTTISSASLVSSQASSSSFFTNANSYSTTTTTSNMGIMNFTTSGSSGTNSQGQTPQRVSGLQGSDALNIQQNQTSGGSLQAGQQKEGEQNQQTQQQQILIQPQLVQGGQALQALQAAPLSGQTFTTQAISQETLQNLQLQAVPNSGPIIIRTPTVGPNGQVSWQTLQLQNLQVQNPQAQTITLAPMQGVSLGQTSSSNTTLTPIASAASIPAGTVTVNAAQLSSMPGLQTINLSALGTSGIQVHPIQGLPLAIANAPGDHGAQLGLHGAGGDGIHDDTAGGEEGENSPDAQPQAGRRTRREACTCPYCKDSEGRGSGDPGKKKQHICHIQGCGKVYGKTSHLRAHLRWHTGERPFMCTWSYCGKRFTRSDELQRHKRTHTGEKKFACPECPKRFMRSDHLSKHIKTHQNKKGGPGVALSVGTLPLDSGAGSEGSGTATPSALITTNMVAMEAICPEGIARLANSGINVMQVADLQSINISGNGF
Glucocorticoid receptor (Homo sapiens), sequence (P04150 whole entry, looked up, the tested form may be a part): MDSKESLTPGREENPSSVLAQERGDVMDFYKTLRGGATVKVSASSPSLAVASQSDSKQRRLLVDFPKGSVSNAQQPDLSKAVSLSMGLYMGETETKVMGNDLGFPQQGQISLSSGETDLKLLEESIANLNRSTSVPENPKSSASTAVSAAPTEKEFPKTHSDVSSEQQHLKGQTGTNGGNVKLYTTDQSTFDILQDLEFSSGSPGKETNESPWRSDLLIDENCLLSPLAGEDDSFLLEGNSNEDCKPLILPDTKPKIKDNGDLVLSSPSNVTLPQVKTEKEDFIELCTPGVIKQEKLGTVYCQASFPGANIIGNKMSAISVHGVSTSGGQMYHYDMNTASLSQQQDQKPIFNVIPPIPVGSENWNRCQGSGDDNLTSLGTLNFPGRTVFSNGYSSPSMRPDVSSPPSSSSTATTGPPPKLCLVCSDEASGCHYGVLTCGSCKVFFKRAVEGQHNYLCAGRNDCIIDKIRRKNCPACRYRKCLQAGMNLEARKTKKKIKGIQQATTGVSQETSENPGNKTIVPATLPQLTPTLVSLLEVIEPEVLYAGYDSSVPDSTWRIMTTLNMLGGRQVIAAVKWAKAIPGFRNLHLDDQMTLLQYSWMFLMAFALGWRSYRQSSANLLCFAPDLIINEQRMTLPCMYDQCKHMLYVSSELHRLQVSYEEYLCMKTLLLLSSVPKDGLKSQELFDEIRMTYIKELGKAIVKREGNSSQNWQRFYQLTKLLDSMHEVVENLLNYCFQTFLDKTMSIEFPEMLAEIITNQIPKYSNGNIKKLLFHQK
Steroid hormone receptor ERR1 (Homo sapiens), sequence (P11474 whole entry, looked up, the tested form may be a part): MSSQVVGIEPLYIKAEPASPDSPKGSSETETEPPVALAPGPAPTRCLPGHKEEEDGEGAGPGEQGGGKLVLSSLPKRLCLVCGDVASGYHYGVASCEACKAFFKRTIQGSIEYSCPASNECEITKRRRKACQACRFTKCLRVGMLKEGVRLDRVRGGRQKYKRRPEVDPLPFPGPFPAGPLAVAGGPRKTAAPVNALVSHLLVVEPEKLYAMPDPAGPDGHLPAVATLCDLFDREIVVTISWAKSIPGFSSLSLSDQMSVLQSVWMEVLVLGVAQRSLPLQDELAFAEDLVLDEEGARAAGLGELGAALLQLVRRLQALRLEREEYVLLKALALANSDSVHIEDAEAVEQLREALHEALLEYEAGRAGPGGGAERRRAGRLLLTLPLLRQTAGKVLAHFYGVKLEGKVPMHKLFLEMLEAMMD

SMILES: Oc1c(Cl)cc(Cl)c(Cl)c1Cc1c(O)c(Cl)cc(Cl)c1Cl
- AC50 [1]: 11.1 µM (active)
- AC50 [2]: 0.802 µM (active)
- AC50 [3]: 2.2 µM (active)
- outcome [4]: inactive
- outcome [5]: inactive
- outcome [6]: inactive
- outcome [7]: inactive
- outcome [8]: inactive
- AC50 [9]: 11.1 µM (active)
- outcome [10]: inactive
- outcome [11]: inactive
- AC50 [12]: 1.97 µM (active)
- outcome [13]: inactive
- outcome [14]: inactive
- outcome [15]: inactive
- outcome [16]: inactive
- outcome [17]: inactive
- outcome [18]: inactive

SMILES: O=C(Nc1ccc2c(c1)Cc1ccccc1-2)C(F)(F)F
- outcome [1]: inactive
- AC50 [2]: 27.7 µM (active)
- AC50 [3]: 17.5 µM (active)
- outcome [4]: inactive
- outcome [5]: inactive
- outcome [6]: inactive
- outcome [7]: inactive
- outcome [8]: inactive
- outcome [9]: inactive
- outcome [10]: inactive
- outcome [11]: inactive
- AC50 [12]: 30.5 µM (active)
- outcome [13]: inactive
- outcome [15]: inactive
- outcome [18]: inactive

SMILES: Cc1cccc(Nc2ccccc2)c1
- AC50 [1]: 120 µM (active)
- AC50 [2]: 26.6 µM (active)
- outcome [3]: inactive
- outcome [4]: inactive
- AC50 [5]: 127 µM (active)
- AC50 [6]: 100 µM (active)
- outcome [7]: inactive
- outcome [8]: inactive
- outcome [9]: inactive
- outcome [10]: inactive
- outcome [11]: inactive
- AC50 [12]: 58.2 µM (active)
- outcome [13]: inactive

SMILES: CC1C2CC(CC2C2CCCC(O)C2)C1(C)C (centres undefined)
- outcome [1]: inactive
- AC50 [2]: 3.04 µM (active)
- outcome [3]: inactive
- outcome [4]: inactive
- outcome [5]: inactive
- outcome [6]: inactive
- outcome [7]: inactive
- outcome [8]: inactive
- outcome [9]: inactive
- outcome [10]: inactive
- outcome [11]: inactive
- outcome [12]: inactive
- outcome [15]: inactive
- outcome [19]: inactive
- outcome [18]: inactive

SMILES: COC(=O)c1cccnc1
- outcome [1]: inactive
- outcome [2]: inactive
- outcome [20]: inactive
- outcome [4]: inactive
- outcome [5]: inactive
- outcome [6]: inactive
- outcome [7]: inactive
- outcome [10]: inactive
- outcome [11]: inactive
- outcome [14]: inactive
- outcome [15]: inactive
- outcome [16]: inactive
- outcome [19]: inactive
- outcome [17]: inactive
- outcome [18]: inactive

SMILES: Cc1ccc(C)o1
- outcome [1]: inactive
- outcome [2]: inactive
- outcome [20]: inactive
- outcome [4]: inactive
- outcome [5]: inactive
- outcome [6]: inactive
- outcome [7]: inactive
- outcome [10]: inactive
- outcome [11]: inactive
- outcome [12]: inactive
- outcome [15]: inactive
- outcome [16]: inactive
- outcome [17]: inactive

SMILES: C=CC(=O)OCCCC
- outcome [1]: inactive
- outcome [2]: inactive
- outcome [3]: inactive
- outcome [4]: inactive
- outcome [5]: inactive
- outcome [6]: inactive
- outcome [7]: inactive
- outcome [8]: inactive
- outcome [9]: inactive
- outcome [10]: inactive
- outcome [11]: inactive
- outcome [12]: inactive
- outcome [13]: inactive
- outcome [15]: inactive
- outcome [16]: inactive

SMILES: CCCCN(CCCC)C(=O)N(CCCC)CCCC
- AC50 [1]: 37.2 µM (active)
- AC50 [2]: 0.753 µM (active)
- outcome [3]: inactive
- AC50 [4]: 52.2 µM (active)
- AC50 [5]: 46.8 µM (active)
- AC50 [6]: 54.6 µM (active)
- outcome [7]: inactive
- AC50 [8]: 25.5 µM (active)
- AC50 [9]: 60.6 µM (active)
- AC50 [10]: 50.2 µM (active)
- AC50 [11]: 59.6 µM (active)
- AC50 [12]: 7.92 µM (active)
- outcome [13]: inactive
- outcome [15]: inactive
- outcome [18]: inactive

SMILES: CC(=O)O[C@@H]1C[C@@H]2CC[C@@]1(C)C2(C)C
- outcome [1]: inactive
- outcome [2]: inactive
- outcome [3]: inactive
- outcome [4]: inactive
- outcome [5]: inactive
- outcome [6]: inactive
- outcome [7]: inactive
- outcome [8]: inactive
- outcome [9]: inactive
- outcome [10]: inactive
- outcome [11]: inactive
- outcome [12]: inactive
- outcome [15]: inactive
- outcome [16]: inactive
- outcome [18]: inactive
